Compound activity as filed in PubChem.
This is a sample that favours compounds with a hit; in the whole collection about 0.44% have one here.
EPAC2 agonist: agonists of human EPAC2 (RAPGEF4); Q8WZA2; AID 720711; 360,000 tested, 0.079% active; EPAC2 activation, biochemical qHTS; response scale: 100% = 6.5 mM cAMP response; Potency, µM (doses to about 154 µM), inactives show top-dose activation, actives largely listed as activators; also: nearly all actives have a fitted effect of over 50% in size
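Exchange assay: 100 nM EPAC2 with 250 nM Rap1B-BODIPY-GDP and 50 uM GDP. Fluorescence (ex 480/em 540 nm) read every 5 min for 30 min at room temperature. Data normalized to 6.5 mM cAMP as agonist control.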
EPAC2 antag: blocks human EPAC2 exchange factor; 360,000 tested, 0.18% active; EPAC2 GEF exchange of Rap1B-BODIPY-GDP, fluorescence; Potency, µM (titrated, usually from 114 µM), inactives show at the top dose activity, negative = inhibition, most hits filed as inhibitors; AID 720708; also: % is scaled to controls: 0 for no effect and ±100 for the full control effect; nearly all actives have a fitted effect of over 45% in size
USP1-UAF1 inh: USP1/UAF1 (human) deubiquitinase inhibition. AID 743255. O94782. 390,000 tested, 0.23% active. recombinant USP1/UAF1, Ub-Rhodamine cleavage fluorescence. Potency, µM (titrated, usually from 57.1 µM), without a hit: at the top dose activity change, negative = inhibition, hits mostly inhibitors; also: % is scaled to controls: 0 for no effect and ±100 for the full control effect; nearly all actives have a fitted effect of over 60% in size
Target sequence (O94782 whole entry, looked up): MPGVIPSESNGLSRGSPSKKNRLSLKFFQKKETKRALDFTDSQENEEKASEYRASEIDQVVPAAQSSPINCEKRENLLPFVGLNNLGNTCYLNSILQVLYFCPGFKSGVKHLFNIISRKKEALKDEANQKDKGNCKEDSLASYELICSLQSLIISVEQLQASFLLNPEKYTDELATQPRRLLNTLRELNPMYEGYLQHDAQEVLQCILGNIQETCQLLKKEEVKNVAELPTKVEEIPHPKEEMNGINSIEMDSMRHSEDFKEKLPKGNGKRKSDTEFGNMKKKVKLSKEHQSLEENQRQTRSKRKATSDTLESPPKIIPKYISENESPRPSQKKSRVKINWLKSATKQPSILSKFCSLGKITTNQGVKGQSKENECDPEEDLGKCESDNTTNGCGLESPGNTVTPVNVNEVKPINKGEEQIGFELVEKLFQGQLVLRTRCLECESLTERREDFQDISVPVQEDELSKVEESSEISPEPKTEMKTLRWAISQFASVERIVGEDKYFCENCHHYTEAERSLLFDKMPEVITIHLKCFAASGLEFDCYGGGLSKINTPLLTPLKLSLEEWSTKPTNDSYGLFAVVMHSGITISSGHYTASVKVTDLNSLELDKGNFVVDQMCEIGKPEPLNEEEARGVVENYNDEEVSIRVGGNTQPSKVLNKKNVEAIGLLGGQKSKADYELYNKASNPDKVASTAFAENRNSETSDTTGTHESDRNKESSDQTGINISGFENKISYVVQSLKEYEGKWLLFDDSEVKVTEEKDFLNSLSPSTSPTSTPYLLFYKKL
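High-throughput fluorogenic screen: 1nM USP1/UAF1 complex, Ub-Rho substrate 150nM final, 50mM HEPES pH 7.8 with 0.5mM EDTA, 0.1 mg/ml BSA, 1mM TCEP and 0.01% Tween-20.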
USP2a block: inhibitors of human ubiquitin-specific protease USP2a | Potency, µM (series often up to 38.3 µM), for the others: top-dose activity change, negative = inhibition, hits mostly inhibitors | 330,000 tested, 0.01% active | O75604 | USP2 core, Ub-CHOP2 coupled fluorogenic reporter, 485/531 | AID 463254;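 also: plate controls were DMSO wells for no effect and full inhibition by NEM control for full effect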
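Deubiquitinase activity read as fluorescence (485/531 nm) after Ub-CHOP2 cleavage activates the enterokinase reporter on its substrate; USP2 core 10nM, Ub-CHOP2 and substrate 25nM each, 30min compound preincubation then 60min RT; data normalized to NEM, curves fitted.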
EPAC1 agonist: activates human EPAC1 exchange factor; O95398; Potency, µM (series often up to 154 µM), inactives show at the top dose activation, usual class: activators; EPAC1 agonist qHTS, biochemical assay; response scale: 100% = response to 6.5 mM cAMP; 360,000 tested, 0.073% active; AID 720707; also: nearly all actives have a fitted effect of over 60% in size
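EPAC1 100 nM, Rap1B–BODIPY-GDP 250 nM, unlabeled GDP 50 uM; compound titration; 5 min RT; kinetic read ex480/em540 at 5-min intervals ×30 min; data normalized to 6.5 mM cAMP agonist control.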
EPAC1 antagonist: blocks human EPAC1 exchange factor; 360,000 tested, 0.14% active; Potency, µM (series often up to 115 µM), without a hit: at the top dose activity change, negative = inhibition, usual class: inhibitors; EPAC1 GEF assay, Rap1b-BODIPY-GDP exchange fluorescence; AID 720709;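 also: plate controls were vehicle for no effect and positive control for full effect; nearly all actives have a fitted effect of over 50% in size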
Starred values were filed as active, the others as inactive; i = inactive; ? = inconclusive; · = no result given. Calls follow the shape of the dose curve; as a rule, active = well fitted curve in the direction sought with a large enough effect; inconclusive = small, poorly fitted or top-dose-only effect, or another doubt; inactive = no such curve, though single readings can be large; an effect the other way counts as inactive or inconclusive. Potency is read from the fitted curve at half-maximal effect.

SMILES	EPAC2 agonist	EPAC2 antag	USP1-UAF1 inh	USP2a block	EPAC1 agonist	EPAC1 antagonist
O=C1C=C(N2CCOCC2)c2ccccc2C1=O	22%	?	3.2µM*	2%	3%	10µM*
CC1=C(SCc2ccccc2)C(=O)c2ccccc2C1=O	26%	?	16µM*	·	-3%	?
CCN(CC)CCCNC(=O)c1nn(C)c2c1CS(=O)(=O)c1ccccc1-2	·	·	-21%	·	·	·
O=C(NCCS(=O)(=O)N1CCN(c2cccc(Cl)c2)CC1)c1ccc2c(c1)OCO2	-4%	-9%	-12%	0%	35µM*	-4%
O=C(NCc1cc(C(F)(F)F)ccc1Cl)c1cccc2c1C(=O)c1ccc(N3CCCCC3)cc1S2(=O)=O	29%	372%	20µM*	3%	11%	-3%
COC(=O)c1cn(C(=O)c2cc(OC)c(OC)c(OC)c2)c2ccccc12	5%	18µM*	-24%	-6%	-1%	1%
COc1ccc(/C(N)=N/OC(=O)c2ccc(C)c([N+](=O)[O-])c2)cc1	10µM*	5%	-18%	0%	-4%	-4%
COc1cc(NC(=O)c2cc3ccccc3o2)c(OC)cc1Cl	6%	4%	-19%	2%	7%	-7%
Cc1ccc(SC/C(O)=C(\C#N)c2nc3ccccc3s2)cc1	10µM*	-26%	-3%	0%	-3%	-11%
O=C(O)c1ccc2c(c1)C(=O)N(C(Cc1ccccc1)C(=O)O)C2=O (stereo not given)	-4%	2%	-9%	-4%	0%	3%
Nc1c(S(=O)(=O)O)cc(NC(=O)c2ccccc2)c2c1C(=O)c1ccccc1C2=O	0%	40µM*	-18%	-9%	-4%	?
COc1ccccc1Nc1nc(-c2ccc(F)cc2)c2c(n1)-c1ccccc1OC2	·	·	-10%	·	·	·
O=C(O)c1cc(O)c2c(c1)[C@@H]([C@H]1c3cc(C(=O)O)cc(O)c3C(=O)c3c(O[C@@H]4O[C@H](CO)[C@@H](O)[C@H](O)[C@H]4O)cccc31)c1cccc(OC3O[C@H](CO)[C@@H](O)[C@H](O)[C@H]3O)c1C2=O (stereo not given in full)	8%	?	5.6µM*	3.2µM*	5%	?
N#C/C(=C/c1ccc(O)c(O)c1)c1nc2ccccc2[nH]1	9%	?	-10%	11%	-125%	89µM*
CCOc1c(OC(C)=O)ccc(/C=C/c2ccc3cccc(OC(C)=O)c3n2)c1[N+](=O)[O-]	6%	-7%	-16%	-1%	11%	-6%
O=C1C(Cl)=C(NCCCO)C(=O)c2ccccc21	-4%	-12%	?	1%	3%	-21%
CCOC(=O)c1c(NC(=O)c2ccco2)n(C2CCCCC2)c2nc3ccccc3nc12	-2%	-6%	16µM*	0%	1%	-9%
NC(=O)C1CCN(C2=C(Cl)C(=O)c3ccccc3C2=O)CC1	3%	-15%	32µM*	-2%	6%	-21%
Cn1c2nc(=O)n(-c3ccccc3)c(=O)c-2nc2c1CCCC2	12%	38%	14µM*	·	?	-12%
Clc1ccccc1C(c1ccccc1)(c1ccccc1)n1ccnc1	20%	14µM*	-17%	1%	5%	-4%
Cc1sc2ncn(CC(=O)NCc3ccco3)c(=O)c2c1-c1ccc(F)cc1	-2%	0%	-10%	-19%	1%	-21%
O=C1C(Cl)=C(Nc2ccc3cn[nH]c3c2)C(=O)c2ccccc21	8%	-9%	16µM*	-3%	1%	-24%
O=c1c2cc([N+](=O)[O-])cc([N+](=O)[O-])c2[nH]n1-c1ccccc1	-17%	45µM*	-21%	-4%	-12%	?
O=C(Nc1ccc2nc(SCC(=O)N3CCOCC3)sc2c1)c1cccc(Cl)c1	·	·	-11%	·	·	·
O=C(OCCN1C(=O)c2cccc3c(N4CCOCC4)ccc(c23)C1=O)c1cc(Cl)cc(Cl)c1	·	·	·	8%	·	·
SMILES	EPAC2 agonist	EPAC2 antag	USP1-UAF1 inh	USP2a block	EPAC1 agonist	EPAC1 antagonist
CC(C)NC(=O)C1CCN(c2nc3ccccc3nc2C(F)(F)F)CC1	·	·	-4%	·	·	·
COc1cccc(-c2nc(-c3ccc(-c4ccccc4)nc3OC)no2)c1	·	·	-11%	·	·	·
Cn1c(=O)cc(SCC(=O)NCc2ccc(F)cc2)c2cc(Cl)ccc21	·	·	-21%	·	·	·
O=C1C=C(N(CCO)Cc2ccccc2)c2ccccc2C1=O	24%	?	3.5µM*	1%	9%	45µM*
CC(C)(C)NC(=O)NC(=O)CN1CCN(S(=O)(=O)c2ccccc2)CC1	-4%	4%	-1%	5%	3%	-5%
O=C(O)c1[nH]c2ccccc2c1C(c1ccccc1)c1c(C(=O)O)[nH]c2ccccc12	-4%	-9%	-23%	-1%	-10%	-23%
CCOc1ccc(S(=O)(=O)N(CC(=O)Nc2ccc(OC)c(Cl)c2)c2ccccc2)cc1	·	·	-26%	·	·	·
C=CCSc1nc2ccccc2c(=O)n1C1CCOC(C)(C)C1 (stereo not given)	7%	?	-14%	6%	-2%	-4%
CCOC(=O)c1nn(-c2ccccc2C)c(=O)c2c(N)scc12	5%	-3%	?	3%	-4%	-29%
Cn1cccc1/C=C1\CCC/C(=C\c2cccn2C)C1=O	-21%	?	22µM*	?	100µM*	19%
COc1cc2c(cc1OC)-c1cc3ccc(OC)c(OC)c3c[n+]1CC2	3%	-12%	-20%	-3%	-3%	12%
CCOC(=O)CC1C(=O)NCCN1C(=O)c1ccc(F)cc1F (stereo not given)	-8%	0%	-27%	-4%	7%	-18%
CN1CCN(C(CNC(=O)C(=O)Nc2ccc(Cl)cc2)c2cccnc2)CC1 (stereo not given)	·	·	1%	·	·	·
COc1cccc(CNC(=O)Cc2ccc(NC(=O)N3CCCCc4ccccc43)cc2)c1OC	·	·	-2%	·	·	·
Cc1cccc(NC(=O)Cn2c(=O)n(Cc3ccc4c(c3)OCO4)c(=O)c3oc4ccccc4c32)c1C	·	·	-6%	·	·	·
O=C(Nc1ccccc1-c1ccccc1)c1ccccc1	-1%	-26%	-2%	-1%	4%	-1%
Cc1ccc(Cn2nc3c4cc(F)ccc4n(Cc4ccc(F)cc4)cc-3c2=O)cc1	5%	-1%	-9%	4%	17%	-3%
Cc1ccc(S(=O)(=O)N2[C@@H](c3ccc(C(C)(C)C)cc3)C(C(=O)O)=CC[C@H]2c2ccc(C(C)C)cc2)cc1	-23%	40µM*	?	?	-48%	32µM*
CCOC(=O)C1CCN(C(=O)Nc2ccc3nc(-c4ccco4)c(-c4ccco4)nc3c2)CC1	3%	3%	?	0%	-1%	?
Cc1ccc(NC2=C/C(=N/S(=O)(=O)c3cccs3)c3ccccc3C2=O)cc1	-8%	6%	?	2%	1%	-15%
N=c1oc2c3c4c(cc2cc1C(=O)Nc1ccccc1)CCCN4CCC3	112µM*	i	10µM*	?	?	i
